In PubChem BioAssay:
Values without a mark were called inactive. The rule behind the calls is not given here.

target: Pantothenate synthetase (Mycobacterium tuberculosis (strain ATCC 25618 / H37Rv)) (UniProt P9WIL5); assay: Coupled enzyme confirmation of inhibitors against recombinant Mtb PanC (AID 375); conditions: coupled enzyme assay; at 10 µM, active compounds read high;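 note: 0% = full reaction with vehicle and 100% = no enzyme background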
Sequence (P9WIL5 whole entry, looked up): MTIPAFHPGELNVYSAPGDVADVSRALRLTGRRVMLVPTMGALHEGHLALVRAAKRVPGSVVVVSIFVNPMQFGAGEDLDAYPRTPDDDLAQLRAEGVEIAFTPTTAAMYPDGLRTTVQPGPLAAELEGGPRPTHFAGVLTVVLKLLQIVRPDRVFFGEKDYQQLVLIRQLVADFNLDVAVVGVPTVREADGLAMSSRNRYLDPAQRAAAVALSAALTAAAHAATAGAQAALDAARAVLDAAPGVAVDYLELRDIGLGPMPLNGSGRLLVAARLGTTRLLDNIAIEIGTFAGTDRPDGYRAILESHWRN

Q: With `CN(C=O)CP(=O)(O)CCN1CCCC1=O` as the molecule, how does the inhibition read?
A: The inhibition was 0%.

Q: How did the inhibition turn out when `O=C(Nc1ccc(S(=O)(=O)NC2CCCC2)cc1)c1cnccn1` was run?
A: Its inhibition is 0%.

Q: With `CC(=O)OCC1=C(C(=O)O)N2C(=O)[C@@H](NC(=O)Cc3cccs3)[C@H]2SC1` as the molecule, how does the inhibition read?
A: Its inhibition is 0%.

Q: `CCOC(=O)C(C)C1(O)c2ccccc2-c2ncccc21` (stereo not given) was tested. Which inhibition did it give?
A: The inhibition was 0%.

Q: For `N#Cc1c(NC(=O)CSc2nnnn2C2CCCC2)sc2c1CCCC2`, which inhibition is on record?
A: Its inhibition is 7%.

Q: For `CC(=O)NC(CCS(C)(=O)=O)C(=O)Nc1cccc2ccccc12` (stereo not given), which inhibition is on record?
A: The inhibition was 0%.

Q: Which inhibition does the source give for `CCn1c2ccccc2c2cc(NC(=O)Cc3ccc(S(=O)(=O)N4CCOCC4)s3)ccc21` here?
A: The inhibition was 0%.

Q: With `CCOc1ccccc1-c1nc(-c2ccc(NC(=O)Cc3ccccc3OC)cc2)no1` as the molecule, how does the inhibition read?
A: The inhibition was 2%.

Q: How did the inhibition turn out when `Cc1ccnc2c(N3C(=O)C4C5C=CC(C5)C4(C)C3=O)cccc12` (stereo not given) was run?
A: The inhibition was 0%.

Q: `CCc1nnc(SCc2cn3c(C)cc(C)nc3n2)n1N` was tested. Which inhibition did it give?
A: The inhibition was 0%.

Q: With `CC(C)C(CO)NC(=O)CC(=O)NC(CO)C(C)C` (stereo not given) as the molecule, how does the inhibition read?
A: The inhibition was 2%.

Q: For `O=C(c1ccc2ccccc2n1)N1CCN(c2ccccc2)CC1`, which inhibition is on record?
A: Its inhibition is 0%.

Q: How did the inhibition turn out when `O=C(Cc1ccsc1-c1ccccc1)NO` was run?
A: The inhibition was 0%.

Q: How did the inhibition turn out when `C=CCn1c(=S)[nH]c2nc3c(cc2c1=O)COC(C)(C)C3` was run?
A: The inhibition was 16%.

Q: How did the inhibition turn out when `CCc1nnc(NC(=O)c2ccc(COc3ccccc3)o2)s1` was run?
A: The inhibition was 6%.

Q: Which inhibition does the source give for `Cc1cc(C)cc(-n2nnc(C(=O)NCc3ccc4c(c3)OCO4)c2N)c1` here?
A: Its inhibition is 0%.

Q: For `Cc1noc(C)c1CSc1nnc2scc(-c3ccc(Cl)cc3)n12`, which inhibition is on record?
A: The inhibition was 0%.

Q: With `Cc1nc(CCNS(=O)(=O)c2cccs2)cs1` as the molecule, how does the inhibition read?
A: The inhibition was 0%.

Q: With `Cc1onc(-c2c(Cl)cccc2Cl)c1C(=O)NCCCN1CCOCC1` as the molecule, how does the inhibition read?
A: The inhibition was 1%.

Q: `O=C(CSCCSCC(=O)c1ccco1)c1ccco1` was tested. Which inhibition did it give?
A: The inhibition was 0%.

Q: With `COCc1cc(C)c2c(N)c(C#N)sc2n1` as the molecule, how does the inhibition read?
A: The inhibition was 1%.

Q: How did the inhibition turn out when `Cc1nc2ccccc2c2oc(C(=O)NCc3ccccn3)cc12` was run?
A: Its inhibition is 2%.

Q: Which inhibition does the source give for `CCCCCOC(=O)C1=C(C)N(C)C(=O)NC1c1cc(Br)c(O)c(OC)c1` (stereo not given) here?
A: Its inhibition is 0%.

Q: With `CCCOC(=O)C1[C@H]2C(=O)N(CCCOC)C[C@]23C=C[C@H]1O3` (stereo not given in full) as the molecule, how does the inhibition read?
A: The inhibition was 0%.

Q: Which inhibition does the source give for `COc1ccc(C2C(C#N)=C(C)NC3=C2C(=O)CC(C)(C)C3)c(OC)c1` (stereo not given) here?
A: Its inhibition is 0%.

Q: `O=C1c2ccccc2C(=O)N1OCc1ccccc1` was tested. Which inhibition did it give?
A: The inhibition was 0%.

Q: For `CCOc1ccc(OCCCCN(C)C)cc1`, which inhibition is on record?
A: The inhibition was 2%.

Q: `CC1CCN(C(=O)CSc2nc3ccccc3[nH]2)CC1` was tested. Which inhibition did it give?
A: Its inhibition is 0%.

Q: How did the inhibition turn out when `Cc1ccc(C(=O)Nc2ccc3c(c2)OCO3)o1` was run?
A: The inhibition was 0%.

Q: With `COc1cc(NC(=O)C2C3C=CC(C3)C2C(=O)O)c(OC)cc1Cl` (stereo not given) as the molecule, how does the inhibition read?
A: The inhibition was 0%.

Q: With `Cc1[nH]nc2c1C(CCc1ccccc1)C(C#N)=C(N)O2` (stereo not given) as the molecule, how does the inhibition read?
A: Its inhibition is 0%.

Q: For `O=c1c2cc(N3CCOCC3)ccc2[nH]c(=S)n1CCCN1CCCCC1`, which inhibition is on record?
A: The inhibition was 1%.

Q: For `CCc1ccc2nc(NC(=O)CSCc3c(C)noc3C)sc2c1`, which inhibition is on record?
A: The inhibition was 6%.

Q: Which inhibition does the source give for `CCOc1ccccc1CNC(=O)CCN1C(=O)COc2ccccc21` here?
A: Its inhibition is 0%.

Q: How did the inhibition turn out when `COCCN(CCOC)Cc1c(C)[nH]c2ccccc2c1=O` was run?
A: Its inhibition is 0%.

Q: Which inhibition does the source give for `CN(CCCNC(=O)c1cn(C)c2ccc(S(=O)(=O)N(C)C)cc2c1=O)c1ccccc1` here?
A: Its inhibition is 4%.

Q: Which inhibition does the source give for `CC(=O)N(CCN(C(C)=O)c1ccccc1)c1ccccc1` here?
A: The inhibition was 0%.

Q: `COc1ccccc1N1CCN(Cc2nnnn2CCc2ccccc2)CC1` was tested. Which inhibition did it give?
A: Its inhibition is 0%.

Q: For `COc1nc(OC)nc(N2CCC(NC(=O)C(Cc3ccc(C(C)C)cc3)NC(C)=O)CC2)n1` (stereo not given), which inhibition is on record?
A: The inhibition was 5%.

Q: With `CN(CC(=O)Nc1ccc2c(c1)OCCO2)S(=O)(=O)c1ccc(Br)s1` as the molecule, how does the inhibition read?
A: Its inhibition is 6%.
